# Assay outcomes (PubChem BioAssay)
# GPR151 activ: activators of human GPR151; PathHunter beta-arrestin GPR151 cells, luminescence; activation, % at 11.2 µM; 650,000 tested, 1% active; in the data active = activation above about 4.9%;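 also: 0% = median of compound wells and 100% = cells with positive control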
# Target sequence (Q8TDV0 whole entry, looked up): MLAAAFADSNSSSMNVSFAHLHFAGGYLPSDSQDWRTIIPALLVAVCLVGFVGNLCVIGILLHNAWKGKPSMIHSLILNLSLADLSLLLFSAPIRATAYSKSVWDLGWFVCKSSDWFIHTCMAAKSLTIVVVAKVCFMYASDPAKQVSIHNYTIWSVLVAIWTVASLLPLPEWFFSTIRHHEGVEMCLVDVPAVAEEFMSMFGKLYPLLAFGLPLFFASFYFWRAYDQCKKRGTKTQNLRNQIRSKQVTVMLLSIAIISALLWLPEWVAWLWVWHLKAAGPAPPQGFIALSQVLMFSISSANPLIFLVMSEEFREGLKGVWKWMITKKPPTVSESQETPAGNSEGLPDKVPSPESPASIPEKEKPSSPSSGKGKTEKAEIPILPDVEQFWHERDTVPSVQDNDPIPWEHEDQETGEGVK
# TEAD-YAP block: TEAD-YAP interaction inhibition | 640,000 tested, 1.4% active | inhibition, % at 9.12 µM | HEK-TIYL cells, TEAD-Gal4/YAP UAS-luciferase luminescence; in the data active = inhibition above about 32%;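 also: 0% = median of test compound wells and 100% = reference inhibitor wells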
# FBW7 act: human FBW7 E3 ligase activation, primary screen. Q969H0. AlphaScreen FBW7–phospho-cyclin E peptide binding, activator screen. normalized activity (activation), % at 26.1 µM. 650,000 tested, 0.13% active. AID 1259310; in the data active = normalized activity above about 1.9%;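 also: purified mutant Fbw7 with reduced substrate affinity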
# MITF inh: inhibitors of human MITF | O75030 | AlphaScreen MITF homodimerization, bead proximity signal | inhibition, % at 2.6 µM | 650,000 tested, 0.91% active | AID 1259374; in the data active = inhibition above about 50%;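 also: 0% = vehicle wells with protein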
# Numbers without * were called inactive; ! = not active in a repeat. Most compounds without a hit are left out; they make up all but 3.5% or so of the library.
SMILES,GPR151 activ,TEAD-YAP block,FBW7 act,MITF inh
O=c1[nH]c(N/N=C/c2ccc(O)cc2)nnc1Cc1ccccc1,-0.5,0.3,0.1,18.3
Cc1ccccc1-c1nc(CSCC(=O)N2CCCC2)c(C)o1,-0.6,56.0*,0.2,-9.4
CCCCN(CC)C(=O)C(C)n1nc(C)n2c(cc3occc32)c1=O (centres undefined),0.2,1.3,0.6,7.7
COc1ccc(-n2nc(C(=O)Nc3cc(C)ccc3OC)c3ccccc3c2=O)c(OC)c1,0.1,-4.3,-0.1,2.4
OCCNc1nc(Nc2cnccn2)nc2c1ncn2-c1ccsc1,-1.7,24.8,-0.1,-9.4
CC1(C)CC(=O)C2=C(C1)NC(=S)NC2c1cccc(F)c1 (centres undefined),0.1,52.3*,-0.1,-1.4
CCOc1ccc(NC(=O)c2cccc3ccccc23)c([N+](=O)[O-])c1,-1.6,42.7*,-0.3,25.2
COc1cc(Br)cc(/C=N/NC(=O)c2ccc(C)nc2)c1O,0.2,27.9,-0.8,64.3*
CSc1nc2ccc(NC(=O)CN3C(=O)c4ccccc4C3=O)cc2s1,0.1,-8.9,0.1,-12.1
Cc1cccc(NC(=O)CSc2nc(C)cc(C)c2C#N)n1,0.5,80.8*,-0.1,-13.8
Cc1cc(NC(=O)c2ccccc2)sc1C,-8.1,-37.4,-0.1,-4.9
Cc1cc(Br)ccc1OCC(=O)Nc1cccc([N+](=O)[O-])c1,-2.7,-74.8,0.9,8.7
CC(=O)N(Cc1cc2cc(C)c(C)cc2[nH]c1=O)CC1CCCO1 (centres undefined),-1.0,6.5,0.1,-0.8
COc1ccc(NC(=O)c2c(Cl)nc(Cl)c([N+](=O)[O-])c2Cl)cc1,3.0,85.2*,-0.1,-2.2
COc1ccccc1C1NC(=O)c2[nH]nc(-c3ccc(C)cc3)c21 (centres undefined),1.0,55.1*,-0.1,9.1
O=C(Oc1ccc(NS(=O)(=O)c2ccccc2)c2ccccc12)c1ccccc1,0.2,76.5*,0.2,-2.7
Cc1cc(C)n(Cc2ccc(C(=O)N/N=C/c3ccc(O)cc3O)cc2)n1,-0.4,60.8*,-0.8,18.5
Cc1ccc(C(=O)/C=C/NNC(=O)c2ccc(O)cc2)cc1,0.7,-23.2,0.0,2.7
COc1cc(CN2CCCCCC2)cc(OC)c1,0.2,-2.1,-0.1,-2.5
COCCNC(=O)c1cc2c(=O)n3cc(C)ccc3nc2n1C,0.9,13.8,0.0,1.7
Cc1ccc(S(=O)(=O)c2nnn(CC(=O)Nc3ccccc3C)c2N)cc1C,0.0,2.1,0.0,8.5
CSc1cccc(C(=O)N2CC(=O)Nc3ccccc32)c1,0.4,43.3*,-0.1,-5.3
COC(=O)c1c(N)sc(C(=O)Nc2cc(C)ccc2C)c1C,-3.0,79.3*,0.2,6.5
O=C(NCC1Cc2c(F)ccc(-c3ccc(C(=O)C4CC4)cc3)c2O1)c1cnsn1 (centres undefined),-1.2,55.9*,-0.1,-10.0
Cc1ccc(S(=O)(=O)N(CC(=O)NCc2ccncc2)Cc2ccccc2)cc1,-1.2,-2.0,1.9*,24.1
SMILES,GPR151 activ,TEAD-YAP block,FBW7 act,MITF inh
CC(C)C(NC(=O)CN(c1ccc(Br)cc1)S(C)(=O)=O)C(C)C,0.6,3.1,0.0,3.2
Cc1cccc(CCNS(=O)(=O)c2c(C)n[nH]c2C)c1,-1.0,-3.4,-0.1,-3.6
CCC(C(=O)N1CCN(c2cccc(OC)c2)CC1)n1nc(C)n2c(cc3occc32)c1=O (centres undefined),0.1,6.5,0.1,6.7
Cc1nnc(SCC#N)n1Cc1ccccc1,0.1,-0.9,-0.2,-0.8
N#Cc1cccc(NC(=O)C[n+]2c(N)sc3ccc4ccccc4c32)c1,0.2,43.1*,0.1,-1.8
COc1cccc(C2=CC(c3ccccc3OC(F)F)n3ncnc3N2)c1 (centres undefined),-0.9,51.9*,-0.1,6.1
COc1ccc(CN(C(=O)c2cccs2)C2CCS(=O)(=O)C2)cc1 (centres undefined),-0.4,-0.1,0.0,13.8
CSc1cccc(NC(=O)CCc2ccc(S(=O)(=O)NC(C)(C)C)cc2)c1,-1.4,7.8,0.1,10.0
COc1cc(Nc2nc(Nc3nc4ccccc4n3C)nc3c2ncn3-c2ccsc2)cc(OC)c1OC,-1.5,36.9*,-0.1,13.9
N#CC1(C#N)[C@@H]2C=Cc3ccccc3N2[C@@H](C(=O)c2ccccc2)[C@@H]1c1cccs1,-0.4,-4.1,-0.1,17.1
CC1=Nc2cc(C(=O)NCCCOC(C)C)ccc2Sc2ccccc21,1.1,38.3*,0.2,-2.4
Cc1ccc2c(c1)cc1c(=O)n(CC(=O)N3CCOCC3)nc(C)n12,-1.0,1.7,-0.1,1.0
O=C(c1ccc2c(c1)C(=O)N(c1ccccn1)C2=O)N1CCN(c2ccccc2Cl)CC1,-0.7,-6.9,0.5,15.1
CCN(CC)c1ccc2cc(I)c(=O)oc2c1,0.0,-27.9,2.9*,-10.1
Cc1onc(-c2ccccc2Cl)c1C(=O)Nc1ccccc1C(=O)Nc1ccccc1,1.8,32.5*,0.0,-12.6
CN1C(=O)C(CC(=O)Nc2ccc(F)cc2)S/C1=N/c1nc2ccccc2s1 (centres undefined),-1.0,-8.3,-0.1,-1.1
NC(=O)N/N=C/c1cccc(C(=O)O)c1O,1.5,3.2,-0.2,-5.9
COc1cc(C(=O)/C=C/Nc2ccc(Cl)cc2)cc(OC)c1OC,0.5,37.7*,-0.1,-3.2
CC(C)c1ccc2nc(SCC(=O)N3CC(=O)Nc4ccccc43)c(C#N)cc2c1,-0.5,8.3,0.2,19.4
N#CC1CCCc2c1[nH]c1ccc(Cl)cc21 (centres undefined),2.2,38.9*,-0.4,-1.1
CCOC(=O)C1CCCN(c2c(N3CCN(c4ccccc4OC)CC3)c(=O)c2=O)C1 (centres undefined),3.7,-10.2,-0.1,-4.5
O=C(CN1CCC2(CC1)CC(=O)c1ccccc1O2)Nc1cccc(F)c1,-0.5,-11.2,-0.2,-5.9
FC(F)(F)c1cccc(OCCSc2ncccn2)c1,2.5,-5.9,0.2,12.1
COCCNc1c(-c2ccccc2)nc2ccc(C)cn12,-1.2,-23.6,0.1,4.5
Fc1ccc(CN2CCN(C3CCN(Cc4ccccc4)CC3)CC2)cc1,0.2,8.5,0.0,14.1
SMILES,GPR151 activ,TEAD-YAP block,FBW7 act,MITF inh
CC(=O)Nc1ccc(Nc2nc(Nc3nc4ccccc4n3C)nc3c2ncn3-c2ccccc2)cc1,1.3,32.2*,-0.1,-1.0
COc1ccc(C(=O)NNC(=O)c2cc3ccccc3cc2O)cc1,-1.8,5.0,-0.1,12.2
O=C(O)C1C2CC=CC2c2cc(Br)cc3c2N1CC1CC=CC31 (centres undefined),-1.4,0.0,5.5*,-5.0
CCOC(=O)c1cccc(C(=O)NC2=NN(c3ccccc3)C(=O)C2)n1,1.0,-0.5,51.4*,-25.1
Cc1ccc(/C=N/NC(=O)CCc2c(C)n[nH]c2C)cc1,-0.1,32.8*,-0.1,4.2
Cc1ccc(N(CC(=O)Nc2ccccc2C(N)=O)S(=O)(=O)c2ccc(F)cc2)cc1,0.3,4.7,0.3,13.8
Cc1nc(C)n(-c2ccc(Nc3nccc(N(CCO)Cc4ccccc4)n3)cc2)n1,0.7,51.5*,-0.1,-6.0
COc1cc(C2C(C#N)=C(N)N(N(C)C)C3=C2C(=O)CC(c2ccccc2)C3)cc(OC)c1OC (centres undefined),-0.3,56.9*,-0.2,-1.8
COc1cccc(C(=O)Nc2ccc(CC(=O)O)cc2)c1,-0.6,60.0*,0.0,-2.9
COc1cc(NS(=O)(=O)c2ccc3c(c2)oc(=O)n3C)cc(OC)c1OC,0.7,48.2*,-0.1,-2.2
Cc1ccc2[nH]c3c(c2c1)CCCC3NCc1ccc(Cl)cc1 (centres undefined),1.0,43.2*,-0.1,10.8
CCCCOC(=O)CSC1=C(C#N)C(c2cccc(Cl)c2)CC(=O)N1 (centres undefined),-0.4,45.1*,-0.1,11.3
